Out of some 300,000 compounds screened, about 37,000 (12%) were called active. What follows is part of a selection rich in actives, with near analogues and random picks from the rest. A number with no mark means an inactive call. Cut-off read from the data, not from the text of the source: active = max response mostly above about 13% (no sharp cut-off); inactive = mostly below about 14%.
Assay: Cycloheximide Counterscreen for Small Molecule Inhibitors of Shiga Toxin; note: read at 38.3 µM for the half of the compounds with a filed dose; 0% is about no effect
Details: cell reporter, cycloheximide protein synthesis inhibition counterscreen; hits give high values

| Structure (SMILES) | max response |
| --- | --- |
| COc1ccc2[nH]cc(/C=C(/C#N)S(=O)(=O)c3ccccc3)c2c1 | -3.42% |
| COc1ccc(Cl)cc1C(=O)Nc1ccc(N(C)C(C)=O)cc1 | 34.7% (active) |
| CC12CCC(C(=O)N(NC(=O)c3ccccc3O)C1=O)C2(C)C (stereo not drawn) | 11.2% (active) |
| Cc1nn(C)cc1/C=N/NC(=O)c1sc2ccccc2c1Cl | 4.94% |
| CN1/C(=C\C(=O)c2oc3ccccc3c2N)C(C)(C)c2ccccc21 | 5.01% |
| O=C(COc1ccc(Cl)cc1)Nc1ccc2c(c1)OCO2 | 15.8% (active) |
| Cc1cc(C)cc(NC(=O)C2CCCN2S(=O)(=O)c2cccc3cccnc23)c1 (stereo not drawn) | 0.222% |
| CCOC(=O)NN1C(=O)c2ccccc2NC1c1cccc(O)c1 (stereo not drawn) | 7.43% |
| O=C(Nc1n[nH]c(C(F)(F)F)n1)c1cccs1 | -2.4% |
| COC(=O)c1ccc(OCC(=O)NC(C)(C)C)cc1 | 31.4% (active) |
| CSCc1nnc(NC(=O)c2ccc(S(=O)(=O)N3CCCCC3C)cc2)o1 (stereo not drawn) | -2.84% |
| CCc1nnc(NS(=O)(=O)c2ccc(NC(=S)NC(=O)c3cccs3)cc2)s1 | 0.706% |
| COc1ccc(C(CNCC(=O)Nc2ccccc2F)N(C)C)cc1 (stereo not drawn) | -2.53% |
| O=C(NCCc1ccccc1Cl)C1CCC(=O)N(CCCc2ccccc2)C1 (stereo not drawn) | -1.41% |
| Cc1ccc(S(=O)(=O)NCC2CCC(C(=O)N3CCOCC3)CC2)cc1 (stereo not drawn) | 3.28% |
| C/C(=N\NC(=O)C(N)=O)c1ccc2c(c1)OCCO2 | 15.2% |
| CS(=O)(=O)c1ccc2nc(NC(=O)c3ccc(N4CCCC4=O)cc3)sc2c1 | -2.38% |
| Cc1cc(SCc2c(F)cccc2Cl)nc(=O)[nH]1 | 6.03% |
| Cc1cccc(N2CCN(Cc3nc(C4CC4)no3)CC2)n1 | -2.08% |
| C=CCN(c1ccccc1C(=O)NCC(=O)OCC)S(=O)(=O)c1ccc(C)cc1 | -3.9% |
| Cc1ccc(CC2CC(=O)N(c3ccc4c(c3)OCCO4)C2=O)cc1 (stereo not drawn) | 21.2% |
| CCOc1ccc(C(CCc2ccccc2)NC(=O)c2ccc(OC)c(OC)c2)cc1OCC (stereo not drawn) | 7.29% |
| CN(C(=O)CSc1nncc2ccccc12)C1CCCCC1 | 30.4% (active) |
| Cc1coc2c(O)cc3c(c12)OC1(N2CCCCC2)C(=O)NCCCC31 (stereo not drawn) | -0.492% |

| Structure (SMILES) | max response |
| --- | --- |
| CCOC(=O)c1ccc(NC(=O)CSc2nnc(COc3ccccc3OC)n2C)cc1 | 4.99% |
| CC(C)C(c1nnnn1C1CCCCC1)N1CCN(C(=O)c2ccco2)CC1 (stereo not drawn) | -3.08% |
| COc1ccccc1Oc1ccc(S(=O)(=O)Nc2cccnc2)cc1 | -1.76% |
| COc1ccc(N2CCN(C(=O)CSc3nnc4ncccn34)CC2)cc1 | -1.32% |
| COc1cccc(C(=O)NNC(=O)c2ccccc2Br)c1 | -3.22% |
| CCOc1ccc(N2CC(C(=O)NCc3ccccn3)CC2=O)cc1 (stereo not drawn) | -11.6% |
| CC1(C)CCSC(/C=C/c2ccccc2)=N1 | 32.8% (active) |
| O=C(C1CCN(S(=O)(=O)c2cccs2)CC1)N1CCCCCC1 | 10% |
| O=C(c1cccc(Cl)c1)N1CCN(Cc2ccccc2)CC1 | 1.6% |
| CCc1ccccc1NC(=O)c1cc(-c2ccc3c(c2)OCO3)on1 | 4.1% |
| O=C1C2N=NN(CC(=O)N3N=C(c4cccc5ccccc45)CC3c3ccccc3)C2C(=O)N1c1ccccc1 (stereo not drawn) | -3.29% |
| Cc1ccc(C2=Nc3c(ccc4ccccc34)C(c3ccncc3)=NN2)cc1 | 1.6% |
| O=C(NCc1ccco1)/C(=C\c1cccc([N+](=O)[O-])c1)NC(=O)c1ccco1 | -3.43% |
| CC(=O)c1cccc(NC(=O)C2CCN(C(=O)c3ccccc3Cl)CC2)c1 | -2.1% |
| C=CCNc1cnn(-c2ccc(C)cc2)c(=O)c1Cl | 66.7% (active) |
| O=C(NC(Cc1ccccc1)C(=O)O)/C(=C\c1ccccc1)NC(=O)c1ccco1 (stereo not drawn) | -3.05% |
| C=C(C)C(=O)O[C@H]1C/C(C)=C\C(=O)/C=C(\C)[C@H](O)[C@@H]2OC(=O)C(=C)[C@@H]21 | 41.8% (active) |
| CC(=O)Nc1ccc(Nc2c([N+](=O)[O-])cc(S(C)(=O)=O)cc2[N+](=O)[O-])cc1 | -3.33% |
| Cc1cc(Cl)ccc1NC(=S)N1CCC(C(N)=O)(N2CCCCC2)CC1 | -2.11% |
| CCn1c(SCc2ccccc2)nc2c(c1=O)SCC2 | -1.78% |
| O=C1NC(c2ccncc2)Nc2sc3c(c21)CCCC3 (stereo not drawn) | 26.5% (active) |
| CCCNC(=O)CCc1c(C)nc2c(c(C)nn2-c2ccccc2)c1C | -1.68% |
| O=C(N/N=C/c1cccnc1)c1cc2ccccc2cc1O | 35.6% (active) |
| COc1cc(OC)c2c(C)cc(=O)oc2c1C(CCN1CCCCC1)c1ccc(N(C)C)cc1 (stereo not drawn) | -1.45% |

| Structure (SMILES) | max response |
| --- | --- |
| Nc1ccc(SCCN2C(=O)c3ccccc3C2=O)cc1 | 30.6% (active) |
| COc1ccc(/C=C2\CCCC3C2=NN(C(=O)c2scnc2C)C3c2ccc(OC)cc2)cc1 (stereo not drawn) | 11.8% |
| CC1CCCC(C)N1/N=C/c1ccccc1OC(F)F (stereo not drawn) | 7.52% |
| COc1cccc(C2Nc3cccc4cccc(c34)N2)c1 | 1.12% |
| Cc1nnc(SCc2cccc(Cl)c2)n(N)c1=O | 8.39% |
| CCn1c(O)c(N=NC(=O)c2cccc(S(=O)(=O)N3CCCCC3)c2)c2ccccc21 | -2.88% |
| N#Cc1ccccc1NC(=O)c1ccc2c(c1)OCO2 | 24.8% (active) |
| CCC(CC)c1nnc(NC(=O)/C=C/c2ccco2)s1 | 17.5% |
| CCOc1ccc(N2C(=O)/C(=C/c3ccc(C)o3)N(C)C2=S)cc1 | -2.62% |
| Nc1nc(SC23CC4CC(CC(C4)C2)C3)ns1 | -2.92% |
| COC(=O)c1ccc(N2CCOCC2)c(NC(=O)c2ccc(Br)o2)c1 | -2.23% |
| CCCSc1nc(NCc2ccco2)c2c3c(sc2n1)COC(C)(CC)C3 (stereo not drawn) | 24.2% |
| Brc1ccccc1C1N=C(c2ccccc2)NO1 (stereo not drawn) | 46.9% (active) |
| N#Cc1ccc(S(=O)(=O)NCC(=O)OCC(=O)NCCc2ccccc2)cc1 | 1.22% |
| COc1ccc2nc(Nc3nc4ccc(NC(C)=O)cc4s3)sc2c1 | 6.12% |
| Clc1ccc(-c2cc(COc3ccccc3)no2)cc1Cl | -2.19% |
| CCn1nccc1C(=O)Nc1ccc(S(=O)(=O)NC23CC4CC(CC(C4)C2)C3)cc1 | 9.31% |
| O=S(=O)(NC1CC1)c1ccc(Cl)cc1 | -3.78% |
| Cc1cc(/C=N/n2cnnc2)c(C)n1-c1cccc(C(=O)O)c1 | 4.01% |
| COC(=O)C1=C(N)Oc2cc(C)[nH]c(=O)c2C1c1ccc(Cl)cc1 (stereo not drawn) | 0.893% |
| O=C(NC(Nc1nc2ccc([N+](=O)[O-])cc2s1)(C(F)(F)F)C(F)(F)F)c1ccccc1 | 0.792% |
| Cc1cc(O)c(C2(O)C(=O)Nc3ccccc32)cc1C (stereo not drawn) | -3.78% |
| COc1ccc(C(=O)Nc2ccnn2C2CCN(Cc3ccncc3)CC2)cc1 | 7.85% |
| COc1cc(OC)c(S(=O)(=O)Nc2ccccc2C(=O)O)cc1S(=O)(=O)Nc1ccccc1C(=O)O | -2.35% |

| Structure (SMILES) | max response |
| --- | --- |
| CC(Sc1nnc(COc2ccccc2)n1-c1ccccc1)C(=O)O (stereo not drawn) | -3.12% |
| C=CCOc1ccc(C(=O)Nc2ccccc2C(=O)N2CCCC2)cc1 | -1.61% |
| O=c1oc2cc(O)ccc2cc1-c1ccc(F)cc1 | 43.3% (active) |
| CCOC(=O)c1sc(=NC(=O)/C=C/c2cccs2)n(C)c1C | 45% (active) |
| COc1ccccc1Nc1nc(N)nc(CSC(=S)N2CCOCC2)n1 | 23.7% (active) |
| Cc1ccc(S(=O)(=O)N2CCCC(C(=O)N3CCN(C)CC3)C2)cc1 (stereo not drawn) | 6.16% |
| CCc1ccc(Nc2nnc(SCC(=O)c3ccc4c(c3)NC(=O)CO4)s2)cc1 | 20.5% (active) |
| CC1CCCN(CC(=O)Nc2cc(Cl)ccc2Oc2ccccc2)C1 (stereo not drawn) | 8.16% |
| CN(C)C(CNC(=O)c1cccc(C#N)c1)c1ccco1 (stereo not drawn) | 8.17% |
| O=C(Nc1ccccc1C(=O)O)c1cc(S(=O)(=O)N2CCCCC2)cs1 | -3.51% |
| COc1cc(/C=N\NC(=O)CNC(=O)c2cccc([N+](=O)[O-])c2)ccc1O | 2.84% |
| Nc1ccc(C(=O)NCc2ccccc2)cc1 | -1.11% |
| CCOC(=O)N1CCN(C(=O)C(C)NC(=O)c2ccco2)CC1 (stereo not drawn) | 1.53% |
| C/C(CC(=O)NCc1ccc(Cl)cc1)=N\NC(=O)COc1ccc(C)cc1Br | -1.26% |
| CN(Cc1ccccc1)S(=O)(=O)c1nnc(NC(=O)c2ccccc2F)s1 | -3.23% |
| Cc1cc(=O)n2nc(N3CCC(C(=O)Nc4c(F)c(F)c(F)c(F)c4F)CC3)sc2n1 | 4.09% |
| Cc1ccc(-c2nc(C#N)c(NCCCn3ccnc3)o2)cc1 | 16.7% (active) |
| FC(F)Oc1ccccc1C1CC(c2ccc(Br)s2)Nc2ncnn21 (stereo not drawn) | -4.82% |
| Cc1cccc(C)c1Nc1nnc(SCC(=O)Nc2sccc2C#N)s1 | -1.09% |
| COC(=O)c1c(C)c(C)nc(N)c1C#N | 5.15% |
| Cc1c(C(N)=O)sc2ncn(CCOc3ccccc3)c(=O)c12 | 17.6% (active) |

— PubChem BioAssay AID2314 (National Center for Advancing Translational Sciences (NCATS), 2010)
